From PubChem BioAssay (EPA / NIEHS)
“And” between values parts separate entries of the source, which are not always exact repeats. Equal values may be shown once. Results filed as inconclusive are left out. More than one record can exist for a structure, and the calls need not agree. The source made the active and inactive calls. Rule for the calls, unless noted: active = hit-call score of the fitted dose curve at least 0.9, where 1 is the maximum; inactive = score below 0.9.

Assays:
[1] = molecular target: human RAR-related Orphan Receptor gamma (RORg), RORC (gene 6097) (UniProt P51449); assay: ATG_RORg_TRANS: Attagene TRANS-FACTORIAL HepG2 Assay for human RAR-related Orphan Receptor gamma (RORg) (AID 2283011; active = hit-call score of the fitted dose curve at least 0.9, where 1 is the maximum;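 for AC50: potency for induction of reporter transcripts above DMSO so activators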)
How it was run: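 Chimeric RORg-Gal4 transactivation in transfected HepG2; 24 h exposure; RT-PCR/capillary electrophoresis readout of reporter mRNA, DMSO baseline.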

[2] = read-out: E-selectin (Homo sapiens) (UniProt P16581); assay: BSK_3C_Eselectin: BioMAP Diversity Plus: 3C Assay for Eselectin Biomarker Activity (AID 2283015); details: primary human endothelial cells (HUVEC); actives raise or lower the signal;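 for outcome: cell surface E-selectin protein quantified by ELISA 24 h after dosing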
How it was run: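 Endpoint derived by bidirectional fitting against DMSO vehicle; signal is ELISA-detected E-selectin from primary HUVEC at 24 h post-dosing, with parallel SRB staining (0.1% SRB, 560 nm) flagging cytotoxicity.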

[3] = read-out: Interleukin-1 alpha (IL1a), IL1A (gene 3552); assay: BSK_BE3C_IL1a: BioMAP Diversity Plus: BE3C Assay for Interleukin-1 alpha (IL1a) Biomarker Activity (AID 2283016); details: primary human bronchial epithelial cells; actives raise or lower the signal
How it was run: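 Signal from IL-1a ELISA, taken 24 h after chemical dosing of human bronchial epithelial cells, is compared with DMSO as baseline using bidirectional curve fitting.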

[4] = read-out: Monocyte Chemoattractant Protein-1 (MCP1), CCL2 (gene 6347); assay: BSK_3C_MCP1: BioMAP Diversity Plus: 3C Assay for Monocyte Chemoattractant Protein-1 (MCP1) Biomarker Activity (AID 2283017); details: primary human endothelial cells (HUVEC); actives raise or lower the signal
How it was run: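 Using human vascular primary endothelium, researchers measured MCP-1 by ELISA 24 h after treatment, with DMSO serving as negative control for bidirectional fitting.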

[5] = read-out: Monocyte Chemoattractant Protein-1 (MCP1), CCL2 (gene 6347); assay: BSK_4H_MCP1: BioMAP Diversity Plus: 4H Assay for Monocyte Chemoattractant Protein-1 (MCP1) Biomarker Activity (AID 2283018); details: primary human endothelial cells (HUVEC); actives raise or lower the signal
How it was run: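 Endothelial cells from umbilical vein were treated with test chemical, then after 24 h MCP-1 levels were quantified by ELISA; endpoint values came from bidirectional fitting with DMSO as baseline of activity.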

[6] = read-out: Interleukin-8 (IL8), CXCL8 (gene 3576); assay: BSK_3C_IL8: BioMAP Diversity Plus: 3C Assay for Interleukin-8 (IL8) Biomarker Activity (AID 2283020); details: primary human endothelial cells (HUVEC); actives raise or lower the signal
How it was run: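 Endothelial primary cells of human umbilical vein origin are dosed with chemical; after 24 h the IL-8 biomarker is measured by ELISA, and concentration–response is fitted in both directions versus DMSO.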

[7] = read-out: Monokine induced gamma interferon (MIG), CXCL9 (gene 4283); assay: BSK_3C_MIG: BioMAP Diversity Plus: 3C Assay for Monokine induced gamma interferon (MIG) Biomarker Activity (AID 2283021); details: primary human endothelial cells (HUVEC); actives raise or lower the signal;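 for AC50: MIG protein level measured by immunoassay in the treated endothelial cultures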
How it was run: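 Endothelial primary cells (human umbilical vein) are dosed with test chemical in the 3C system. MIG levels are measured by ELISA at 24 h and fitted in both directions relative to DMSO.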

[8] = molecular target: human Vitamin D Receptor (VDR), VDR (gene 7421) (UniProt P11473); assay: ATG_VDR_TRANS: Attagene TRANS-FACTORIAL HepG2 Assay for human Vitamin D Receptor (VDR) (AID 2283022; active = hit-call score of the fitted dose curve at least 0.9, where 1 is the maximum)
How it was run: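 Multiplexed TRANS reporter in HepG2; 24 h treatment; reporter mRNA by RT-PCR plus capillary electrophoresis; upregulation scored relative to DMSO.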

[9] = read-out: Pselectin, SELP (gene 6403); assay: BSK_4H_Pselectin: BioMAP Diversity Plus: 4H Assay for Pselectin Biomarker Activity (AID 2283026); details: primary human endothelial cells (HUVEC); actives raise or lower the signal
How it was run: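 Endothelial primary cells (human umbilical vein) are dosed, incubated 24 h, and assayed for surface P-selectin by ELISA; responses in either direction are fitted relative to the DMSO negative control.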

[10] = BSK_4H_SRB: Viability Assessment in the BioMAP Diversity Plus: 4H Assay (AID 2283027); details: primary human endothelial cells (HUVEC);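 note: cells exposed to compound for 24 h before staining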;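 for AC50: curves fitted both ways versus DMSO so AC50 may be loss or gain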
How it was run: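 Cytotoxicity readout: sulforhodamine B (0.1%) staining of total protein after 10% TCA fixation, measured at 560 nm in human umbilical vein endothelium at 24 h. DMSO set the baseline; fitting was bidirectional.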

[11] = BSK_BE3C_SRB: Viability Assessment in the BioMAP Diversity Plus: BE3C Assay (AID 2283028); details: primary human bronchial epithelial cells;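 for AC50: fitted both ways so AC50 may mark signal gain or loss versus DMSO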
How it was run: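 SRB total-protein staining (0.1%, after TCA fixation) of chemically dosed human bronchial epithelial primary cells at 24 h; DMSO serves as the negative control for bidirectional curve fitting.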

[12] = molecular target: Retinoic acid receptor RXR-alpha (Homo sapiens) (UniProt P19793); assay: ATG_RXRa_TRANS: Attagene TRANS-FACTORIAL HepG2 Assay for human Retinoid X Receptor alpha (RXRa) (AID 2283012; active = hit-call score of the fitted dose curve at least 0.9, where 1 is the maximum)
How it was run: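 Measures exogenous chimeric NR-GAL4 activity in transfected HepG2 liver cells after 24 h of dosing. Induced reporter mRNA was detected by RT-PCR with capillary electrophoresis, and gain of signal was analysed against DMSO.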

[13] = BSK_3C_SRB: Viability Assessment in the BioMAP Diversity Plus: 3C Assay (AID 2283023); details: primary human endothelial cells (HUVEC);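 note: fitted both ways against DMSO so a hit may be signal rise or drop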
How it was run: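 Overt cytotoxicity is gauged in parallel confluent HUVEC cultures by SRB total-protein staining at the time of biomarker measurement, 24 h after dosing. Gain or loss of signal is fitted versus DMSO.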

[14] = read-out: Matrix Metallopeptidase 1 (MMP1), MMP1 (gene 4312); assay: BSK_BE3C_MMP1: BioMAP Diversity Plus: BE3C Assay for Matrix Metallopeptidase 1 (MMP1) Biomarker Activity (AID 2283024); details: primary human bronchial epithelial cells; actives raise or lower the signal
How it was run: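 MMP1 signal, measured by ELISA after a 24 h chemical exposure of human primary bronchial epithelial cells, is analysed with bidirectional fitting using DMSO as negative control.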

[15] = molecular target: human Retinoid X Receptor beta (RXRb), RXRB (gene 6257) (UniProt P28702); assay: ATG_RXRb_TRANS: Attagene TRANS-FACTORIAL HepG2 Assay for human Retinoid X Receptor beta (RXRb) (AID 2283013; active = hit-call score of the fitted dose curve at least 0.9, where 1 is the maximum)
How it was run: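 Chimeric receptor-Gal4 activity was assessed in transiently transfected human HepG2 cells after 24 h exposure. Transcripts from GAL4-UAS reporters were quantified by fluorescent RT-PCR and capillary electrophoresis, with DMSO as negative control and baseline.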

[16] = molecular target: human Thyroid Receptor alpha (THRa1), THRA (gene 7067) (UniProt P10827); assay: ATG_THRa1_TRANS: Attagene TRANS-FACTORIAL HepG2 Assay for human Thyroid Receptor alpha (THRa1) (AID 2283014; active = hit-call score of the fitted dose curve at least 0.9, where 1 is the maximum)
How it was run: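 Measured here is mRNA from a GAL4-UAS reporter in transfected HepG2 cells carrying a Gal4-fused receptor, 24 h post-dose. DMSO served as negative control and baseline.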

[17] = BSK_3C_Vis: BioMAP Diversity Plus: 3C Assay for Morphology Visualization (AID 2283025); details: primary human endothelial cells (HUVEC);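 note: fitted both ways so gain or loss versus DMSO counts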
How it was run: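 Morphology read by light microscopy serves as a background control for the multiplexed 3C assay in human umbilical vein endothelial cells, taken 24 h after dosing, with DMSO as the negative control and bidirectional curve fitting.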

[18] = read-out: Thrombomodulin, THBD (gene 7056); assay: BSK_3C_Thrombomodulin: BioMAP Diversity Plus: 3C Assay for Thrombomodulin Biomarker Activity (AID 2283029); details: primary human endothelial cells (HUVEC); actives raise or lower the signal
How it was run: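 Endothelial cells from umbilical vein are dosed with test chemical and incubated 24 h. Thrombomodulin is then quantified by ELISA, with DMSO serving as negative control and activity baseline.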

[19] = read-out: Human Leukocyte Antigen - DR isotype (HLADR), HLA-DRA (gene 3122); assay: BSK_3C_HLADR: BioMAP Diversity Plus: 3C Assay for Human Leukocyte Antigen - DR isotype (HLADR) Biomarker Activity (AID 2283019); details: primary human endothelial cells (HUVEC); actives raise or lower the signal;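 note: ELISA of cell-surface HLA-DR on HUVEC 24 h after dosing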
How it was run: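 Compound added to primary HUVEC cultures, 24 h incubation, then HLA-DR determined by ELISA; endpoint derived by bidirectional fitting relative to DMSO negative control.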

Sequence of human RAR-related Orphan Receptor gamma (RORg), RORC (gene 6097) (P51449 whole entry, looked up, the tested form may be a part): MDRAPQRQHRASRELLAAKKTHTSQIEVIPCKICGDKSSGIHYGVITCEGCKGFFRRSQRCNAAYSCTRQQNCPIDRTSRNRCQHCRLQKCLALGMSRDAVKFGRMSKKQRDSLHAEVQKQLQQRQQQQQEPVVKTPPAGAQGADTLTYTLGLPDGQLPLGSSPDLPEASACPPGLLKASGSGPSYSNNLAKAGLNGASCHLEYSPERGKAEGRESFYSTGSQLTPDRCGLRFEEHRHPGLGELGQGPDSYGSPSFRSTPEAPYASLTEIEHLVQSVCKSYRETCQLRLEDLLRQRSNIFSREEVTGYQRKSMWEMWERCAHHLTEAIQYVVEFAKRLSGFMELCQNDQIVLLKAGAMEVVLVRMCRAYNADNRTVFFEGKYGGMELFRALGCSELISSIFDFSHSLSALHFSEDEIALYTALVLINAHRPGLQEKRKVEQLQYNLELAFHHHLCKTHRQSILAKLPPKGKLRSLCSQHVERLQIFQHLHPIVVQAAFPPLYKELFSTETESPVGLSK
Sequence of Retinoic acid receptor RXR-alpha (Homo sapiens) (P19793 whole entry, looked up, the tested form may be a part): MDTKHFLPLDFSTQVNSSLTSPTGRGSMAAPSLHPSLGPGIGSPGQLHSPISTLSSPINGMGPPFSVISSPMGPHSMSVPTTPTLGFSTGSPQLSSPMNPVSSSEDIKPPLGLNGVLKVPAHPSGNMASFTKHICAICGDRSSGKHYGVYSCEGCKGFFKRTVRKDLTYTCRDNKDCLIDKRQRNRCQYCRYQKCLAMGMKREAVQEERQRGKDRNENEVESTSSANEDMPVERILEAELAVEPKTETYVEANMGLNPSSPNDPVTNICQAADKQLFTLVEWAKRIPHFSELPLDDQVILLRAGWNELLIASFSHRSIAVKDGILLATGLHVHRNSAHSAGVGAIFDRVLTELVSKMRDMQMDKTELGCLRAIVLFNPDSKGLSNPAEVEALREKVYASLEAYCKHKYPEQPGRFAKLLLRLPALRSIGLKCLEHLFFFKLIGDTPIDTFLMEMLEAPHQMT
Sequence of E-selectin (Homo sapiens) (P16581 whole entry, looked up): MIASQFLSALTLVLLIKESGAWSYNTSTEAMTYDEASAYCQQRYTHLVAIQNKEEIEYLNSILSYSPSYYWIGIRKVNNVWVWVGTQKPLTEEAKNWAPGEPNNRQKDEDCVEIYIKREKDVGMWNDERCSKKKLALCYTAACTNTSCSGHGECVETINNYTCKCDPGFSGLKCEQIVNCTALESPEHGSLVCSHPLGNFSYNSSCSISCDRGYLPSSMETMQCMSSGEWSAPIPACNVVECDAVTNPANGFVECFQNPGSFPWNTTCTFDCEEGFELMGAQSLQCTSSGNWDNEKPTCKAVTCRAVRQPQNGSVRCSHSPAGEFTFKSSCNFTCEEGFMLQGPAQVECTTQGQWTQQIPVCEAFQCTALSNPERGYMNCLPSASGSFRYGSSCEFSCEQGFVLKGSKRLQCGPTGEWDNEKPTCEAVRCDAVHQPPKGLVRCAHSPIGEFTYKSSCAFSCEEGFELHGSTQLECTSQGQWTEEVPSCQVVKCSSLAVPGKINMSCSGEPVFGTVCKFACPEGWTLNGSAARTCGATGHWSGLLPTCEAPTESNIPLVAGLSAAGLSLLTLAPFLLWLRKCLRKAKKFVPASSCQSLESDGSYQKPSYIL
Sequence of human Thyroid Receptor alpha (THRa1), THRA (gene 7067) (P10827 whole entry, looked up, the tested form may be a part): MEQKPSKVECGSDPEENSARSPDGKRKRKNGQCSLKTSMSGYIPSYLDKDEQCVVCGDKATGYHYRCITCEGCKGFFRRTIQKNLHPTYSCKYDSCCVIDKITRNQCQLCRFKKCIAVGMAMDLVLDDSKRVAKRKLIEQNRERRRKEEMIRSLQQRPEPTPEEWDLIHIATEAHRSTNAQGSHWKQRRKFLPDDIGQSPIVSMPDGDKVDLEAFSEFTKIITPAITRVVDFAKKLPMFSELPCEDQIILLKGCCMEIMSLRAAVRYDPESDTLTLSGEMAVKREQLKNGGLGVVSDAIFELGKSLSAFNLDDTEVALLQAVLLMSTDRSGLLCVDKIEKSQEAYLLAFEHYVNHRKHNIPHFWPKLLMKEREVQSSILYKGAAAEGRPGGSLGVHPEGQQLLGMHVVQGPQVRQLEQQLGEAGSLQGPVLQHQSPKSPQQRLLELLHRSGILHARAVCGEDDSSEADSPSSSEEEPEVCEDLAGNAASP
Sequence of human Vitamin D Receptor (VDR), VDR (gene 7421) (P11473 whole entry, looked up): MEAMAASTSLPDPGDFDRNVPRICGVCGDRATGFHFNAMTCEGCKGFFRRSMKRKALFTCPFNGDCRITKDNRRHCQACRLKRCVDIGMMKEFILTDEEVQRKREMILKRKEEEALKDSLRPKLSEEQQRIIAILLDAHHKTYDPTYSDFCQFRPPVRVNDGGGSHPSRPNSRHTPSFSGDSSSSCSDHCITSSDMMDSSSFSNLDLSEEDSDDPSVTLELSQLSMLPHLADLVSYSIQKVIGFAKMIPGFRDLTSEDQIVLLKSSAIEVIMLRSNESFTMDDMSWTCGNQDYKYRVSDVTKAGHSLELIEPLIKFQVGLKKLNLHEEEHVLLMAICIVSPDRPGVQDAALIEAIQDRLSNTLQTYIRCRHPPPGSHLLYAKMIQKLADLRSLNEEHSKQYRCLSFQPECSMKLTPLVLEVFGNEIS
Sequence of human Retinoid X Receptor beta (RXRb), RXRB (gene 6257) (P28702 whole entry, looked up, the tested form may be a part): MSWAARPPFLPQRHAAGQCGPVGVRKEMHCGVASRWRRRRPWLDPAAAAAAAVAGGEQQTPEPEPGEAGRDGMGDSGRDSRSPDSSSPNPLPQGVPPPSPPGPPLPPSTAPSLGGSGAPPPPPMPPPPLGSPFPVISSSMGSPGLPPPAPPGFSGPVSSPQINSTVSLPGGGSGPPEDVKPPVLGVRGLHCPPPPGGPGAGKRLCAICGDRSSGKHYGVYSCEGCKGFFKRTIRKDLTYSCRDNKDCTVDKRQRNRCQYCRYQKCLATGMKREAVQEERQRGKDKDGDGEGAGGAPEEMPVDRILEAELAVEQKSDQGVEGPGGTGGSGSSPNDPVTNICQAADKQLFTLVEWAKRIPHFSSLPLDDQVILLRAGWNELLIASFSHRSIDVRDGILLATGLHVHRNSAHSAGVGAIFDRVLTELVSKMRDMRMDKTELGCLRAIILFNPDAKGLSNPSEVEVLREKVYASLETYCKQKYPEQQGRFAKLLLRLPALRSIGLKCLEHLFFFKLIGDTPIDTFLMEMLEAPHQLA

NC(=O)C(F)(F)C(F)(F)C(F)(F)F
outcome [1]: inactive
outcome [2]: inactive
outcome [3]: inactive
outcome [4]: inactive
outcome [5]: inactive
outcome [6]: inactive
outcome [7]: inactive
outcome [8]: inactive
outcome [9]: inactive
outcome [10]: inactive
outcome [11]: inactive

O=C(O)C(F)(F)C(F)(F)C(F)(F)OC(F)(F)F
outcome [1]: inactive
outcome [12]: inactive
outcome [2]: inactive
outcome [3]: inactive
outcome [4]: inactive
outcome [5]: inactive
outcome [6]: inactive
outcome [7]: inactive
outcome [8]: inactive
outcome [13]: inactive
AC50 [14]: 37.3 µM (active)
outcome [14]: inactive
outcome [9]: inactive
outcome [10]: inactive
outcome [11]: inactive

CC(O)C#CC(C)O (stereo not given)
AC50 [1]: 136 µM (active)
outcome [15]: inactive
outcome [16]: inactive
outcome [8]: inactive

Cc1ccc(S(=O)(=O)C(I)I)cc1
outcome [12]: inactive
outcome [15]: inactive
outcome [16]: inactive
AC50 [2]: 3.08 µM (active)
AC50 [4]: 2.58 µM (active)
AC50 [5]: 1.43 µM (active)
AC50 [6]: 4.26 µM (active)
AC50 [7]: 3.75 µM (active)
AC50 [17]: 1.85 µM (active)
AC50 [9]: 1.87 µM (active)
AC50 [10]: 1.98 µM (active)
AC50 [11]: 5.15 µM (active)
AC50 [18]: 4.78 µM (active)

COCCC(=O)OC
outcome [1]: inactive
outcome [16]: inactive
outcome [8]: inactive

C[Si](C)O[Si](C)C
outcome [1]: inactive
outcome [12]: inactive
outcome [8]: inactive

CC1CCCCC1
outcome [1]: inactive
outcome [15]: inactive
outcome [16]: inactive

O=C(O)C(F)(F)OC(F)(F)C(F)(F)OC(F)(F)C(F)(F)OC(F)(F)F
outcome [12]: inactive
AC50 [15]: 13.2 µM (active)
outcome [16]: inactive
outcome [2]: inactive
outcome [3]: inactive
outcome [4]: inactive
outcome [5]: inactive
outcome [19]: inactive
outcome [6]: inactive
outcome [7]: inactive
outcome [8]: inactive
AC50 [14]: 2.78 µM (active) and 3.97 µM (active) and 11.8 µM (active)
outcome [9]: inactive
outcome [10]: inactive
outcome [11]: inactive
outcome [18]: inactive

O=C(F)C1(F)C(F)(F)C(F)(F)C(F)(F)C(F)(F)C1(F)F
outcome [2]: inactive
outcome [4]: inactive
outcome [5]: inactive
outcome [19]: inactive
outcome [6]: inactive
outcome [7]: inactive
outcome [8]: inactive
outcome [13]: inactive
outcome [14]: inactive
outcome [9]: inactive
outcome [10]: inactive
outcome [11]: inactive
